# Bioassay records from PubChem.
# A selection: hits, their analogues and other compounds. The true share with any hit is near 11%.
# IMPase inh – membrane-permeable compound that blocks inositol monophosphatase. P97697. CHO-M1 cells, IP1 accumulation, HTRF TR-FRET ratio. inhibition (IP1 accumulation), % at 46.1 µM. 120,000 tested, under 10 active. AID 901; active = well fitted curve in the direction sought with a large enough effect in the signal ratio, not every such curve was filed as active; inconclusive = small, poorly fitted or top-dose-only effect, or a change in a side signal; inactive = no such curve, though single readings can be large or run the other way; the % refers to the signal ratio;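 also: cells stimulated with carbachol in lithium chloride buffer; plate controls were DMSO basal wells for no effect and reference inhibitor wells for full effect; higher means more IMPase inhibition seen as more IP1 and lower FRET ratio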
# Target sequence (P97697 whole entry, looked up): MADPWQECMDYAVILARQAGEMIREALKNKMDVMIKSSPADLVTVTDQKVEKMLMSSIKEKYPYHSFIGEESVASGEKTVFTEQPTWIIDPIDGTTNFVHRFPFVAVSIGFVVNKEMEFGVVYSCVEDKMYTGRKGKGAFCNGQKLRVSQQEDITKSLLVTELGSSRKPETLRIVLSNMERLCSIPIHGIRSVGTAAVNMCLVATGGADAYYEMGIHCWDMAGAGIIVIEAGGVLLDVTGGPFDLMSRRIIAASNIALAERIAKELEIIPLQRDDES
#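 Carbachol-driven Gq signalling in CHO-M1 cells (2000/well) generates IP1. Compounds that block IMPase raise IP1 and so reduce the FRET signal from Eu-anti-IP1 and d2-IP1 after a 10 min room-temperature lysis.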
# HPGD inh – blocks human HPGD enzyme activity | P15428 | purified HPGD, NADH fluorescence kinetic, PGE2 substrate | Potency, µM, inactives show at the top dose activity change, negative = inhibition, most hits filed as inhibitors | hit rate 4.3% among 150,000 | AID 894; active = well fitted inhibition curve with a large enough effect, not every such curve was filed as active; inconclusive = small, poorly fitted or top-dose-only effect, or another doubt; inactive = no such curve, though single readings can be large or run the other way; also: potency is read from the fitted curve at half-maximal effect
# Target sequence (P15428 whole entry, looked up): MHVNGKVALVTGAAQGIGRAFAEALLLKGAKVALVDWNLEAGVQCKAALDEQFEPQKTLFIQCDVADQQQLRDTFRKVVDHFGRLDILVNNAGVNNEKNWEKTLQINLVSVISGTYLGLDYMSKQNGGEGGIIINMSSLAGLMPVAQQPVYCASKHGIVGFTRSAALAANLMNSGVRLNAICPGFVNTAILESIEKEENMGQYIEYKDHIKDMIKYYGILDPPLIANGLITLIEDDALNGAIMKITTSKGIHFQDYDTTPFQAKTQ
#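 20 nM HPGD preincubated 15 min at room temperature with compound in 50 mM Tris-HCl pH 8, 0.01% Tween 20. Started with 1 mM NAD+ and 30 uM prostaglandin E2; NADH fluorescence (360/450 nm) read 5 times over 30-s intervals, last minus first.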
# ALDH1A1 block – blocks purified human ALDH1A1 activity; hit rate 7.3% among 220,000; Purified ALDH1A1, NADH fluorescence, propionaldehyde substrate; P00352; Potency, µM (doses to about 75.3 µM), for inactives: at the top dose activity, negative = inhibition, hits mostly inhibitors; active = well fitted inhibition curve with a large enough effect, not every such curve was filed as active; inconclusive = small, poorly fitted or top-dose-only effect, or another doubt; inactive = no such curve, though single readings can be large or run the other way;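 also: potency is read from the fitted curve at half-maximal effect; plate controls were no enzyme wells and a reference inhibitor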
# PNC inhibitor – inhibitors of perinucleolar compartment assembly | AID 2417 | activity change (PNC), negative = inhibition, % at 10 µM | PC3M PTB-GFP, PNC prevalence imaging, 16 h; active compounds read low | hit rate 3.1% among 140,000;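 active = readout at or below -70, meaning at least 70% loss of cells showing the perinucleolar compartment, a nuclear body marking cancer cells; inconclusive = readout between -30 and a set limit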;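 also: plate controls were DMSO wells for no effect and camptothecin positive control wells for full effect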
#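 Compounds are pinned in duplicate onto adhered PC3M cells stably expressing GFP-tagged PTB and incubated 16 h at 37 C. Cells are then fixed, nuclei stained with Hoechst, and PNC-positive cells counted.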
# IMPase Li inh – membrane-permeable IMPase blocker, potentiated with lithium; CHO-M1 cells, IP1 TR-FRET (IP-One), carbachol + lithium; hit rate 0.35% among 210,000; AID 1457; Potency, µM (doses to about 59.4 µM), without a hit: at the highest dose activity, negative = IMPase inhibition, actives largely listed as inhibitors;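 also: IP1 builds up when IMPase is blocked and the TR-FRET signal falls; potency is read from the fitted curve at half-maximal effect; plate controls were basal vehicle for no effect and high inhibitor control for full effect; nearly all actives have a fitted effect of over 50% in size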
#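 Concentration–response in CHO-M1 cells, lithium-potentiated; 30 min at 37C. IP1 detected by competitive TR-FRET after 10 min lysis at RT. Hill-fitted AC50.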
# 12-hLO inh – blocks human 12-lipoxygenase activity. purified 12-hLO, xylenol orange hydroperoxide absorbance. Potency, µM (series often up to 57.1 µM), without a hit: top-dose activity change, negative = inhibition, most hits filed as inhibitors. P18054. hit rate 0.12% among 150,000; also: potency is read from the fitted curve at half-maximal effect; nearly all actives have a fitted effect of over 55% in size
#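 Hydroperoxide formation by human 12-lipoxygenase from 40 uM arachidonic acid was followed colorimetrically via ferric-xylenol orange complex, using the 573/405 nm absorbance ratio. Enzyme concentration was 150 nM, with 30 min reaction at room temperature.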
# Starred values were filed as active, the others as inactive; ? = inconclusive; · = not tested or not shown; ! = not confirmed by another sample; [ ] = remark or other dose. Unless noted, calls follow the shape of the dose curve; as a rule, active = well fitted curve in the direction sought with a large enough effect; inconclusive = small, poorly fitted or top-dose-only effect, or another doubt; inactive = no such curve, though single readings can be large; an effect the other way counts as inactive or inconclusive. Unless noted, % is scaled to controls: 0 for no effect and ±100 for the full control effect.
SMILES,IMPase inh,HPGD inh,ALDH1A1 block,PNC inhibitor,IMPase Li inh,12-hLO inh
COCCCNC(=S)NNC(=S)Nc1cccc(Cl)c1,·,·,4.47µM*,·,·,·
CCCOC(=O)c1ccc(Nc2nc3ccccc3nc2-n2nc(C)cc2C)cc1,6.2,·,·,·,·,·
Cc1ccc(NC(=S)NCCc2ccc(S(N)(=O)=O)cc2)cc1C,4.3,·,?,-108.6*,·,-5.1%
OC[C@@H]1CCC[C@H](n2cnc3c(=S)nc[nH]c32)O1,·,-6.6%,7.9%[13.5 µM],·,-2.8%,0.9%[11.4 µM]
Cc1cc(Cl)ccc1NC(=O)CCCN1C(=O)CCC1=O,-0.7,0.6%,3.9%,4.6,-8.2%[38.3 µM],3.0%
CCOc1cc(C2C3=C(CCCC3=O)N(C)C3=C2C(=O)CCC3)cc(Cl)c1O,-4.8,-18.0%,-3.8%,-100.0*,6.9%,-5.1%
O=C(Nc1cc(-c2nc3ccccc3s2)ccc1Cl)c1ccc2c(c1)OCO2,-7.4,?,?,?,?,-5.4%
COc1ccc(C(=O)NCC(=O)N=Nc2c(O)n(Cc3ccccc3)c3ccccc23)cc1OC,15.6,-6.4%,17.8µM*,-16.8,17.4%,0.8%
CCc1ccc(NC(=O)C(=O)NCCN2CCN(C(=O)c3ccco3)CC2)cc1,0.0,-10.2%,22.4µM*,22.0,14.6%,-15.6%
COCCn1c(=S)[nH]c2cc(C(=O)NCC3CCCO3)ccc2c1=O (stereo not given),-2.3,-9.2%,15.8µM*,46.1,1.0%,3.1%
COCCN(C(=O)Cc1cccs1)c1nnc(-c2cccnc2)s1,5.6,0.9%,?,-100.0*,0.7%[38.3 µM],-1.2%
CC(=O)Nc1ccc(S(=O)(=O)NCC(=O)OCC(=O)N2CCCc3ccccc32)cc1,·,-0.4%,-7.5%,-99.5*,0.3%,-3.4%
COc1cc(/C=C/C(=O)c2ccc(NS(=O)(=O)c3ccc(C)cc3)cc2)cc(OC)c1O,-0.8,-17.2%,22.4µM*,34.0,8.5%,-15.7%
CCOC(=O)CC(=O)CSc1ncc(C(=O)OCC)c(N)n1,2.3[0.369 µM],-27.9%,22.4µM*,?,-2.6%,2.3%
O=C1C2C3C=CC(C3)C2C(=O)N1/N=C/c1ccc(-c2ccccc2[N+](=O)[O-])o1 (stereo not given),·,-21.9%,2.24µM*,?,10.8%,-0.6%
COc1cc(OC)cc(C(=O)NC2CCN(Cc3nnnn3Cc3cccs3)CC2)c1,-3.2,0.4%,12.6µM*,-22.8,-4.0%[38.3 µM],5.1%
Cc1ccc(/C=C/C(=O)N2CCN(S(=O)(=O)c3c(C)c(C)cc(C)c3C)CC2)o1,11.9,25.1µM*,14.1µM*,13.9,8.6%,-15.2%
COc1cc(OC)c(-c2nnc3n(CCc4ccccc4)c(=O)c4ccccc4n23)cc1OC,0.8,-23.3%,?,-19.0,-0.4%,2.4%
Cc1ccc(Nc2nnns2)cc1C,-8.3,22.4µM*,3.98µM*,-81.7*,3.1%[38.3 µM],-7.9%
O=C(NCc1ccco1)C1CC(=O)N(CCc2ccccc2)C1 (stereo not given),13.0,-7.9%,22.4µM*,39.5,4.8%[38.3 µM],-4.1%
CCOC(=O)c1cnc(SCc2cccc3ccccc23)nc1N,11.7,28.2µM*,?,1.6,48.2%[38.3 µM],5.9%
COc1cccc([C@@H]2Oc3ccc(OC)cc3/C(=N/O[C@@H](C)c3cc(-c4c(C)cc(C)cc4C)no3)[C@@H]2O)c1,·,·,3.2%[13.5 µM],·,·,·
CC1=NN(C(N)=S)C(=O)C1N=Nc1ccccc1 (stereo not given),·,·,22.4µM*,·,5.5%,·
COc1ccc(N(C)C(=O)CCS(=O)(=O)c2cccc3nonc23)c(OC)c1,0.3,-4.5%,12.6µM*,22.3,38.3%[38.3 µM],5.1%
COc1ccc(-c2cc(C(=O)N3CCc4ccccc4C3)no2)cc1OC,-0.1,11.2µM*,?,43.1,9.5%[38.3 µM],-12.3%
SMILES,IMPase inh,HPGD inh,ALDH1A1 block,PNC inhibitor,IMPase Li inh,12-hLO inh
COc1cccc(C(=O)CC2(O)C(=O)Nc3ccc(Cl)cc32)c1 (stereo not given),13.3,·,·,·,·,·
CCn1c2c(c3cc(Br)ccc31)CCC/C2=N\O,?,-6.4%,-12.3%,-23.6,11.2µM*,-12.1%
Cc1ncsc1C(=O)N1CCCC(CNS(=O)(=O)c2cccs2)C1 (stereo not given),·,·,-14.3%,·,1.8%,·
CCC[C@@H]1C[C@@]1(CCC)C(NC(=O)c1ccco1)c1ccc(Cl)cc1 (stereo not given in full),·,-14.0%,0.2%,·,2.3%,-6.2%
CCCCNC(=O)C1CCN(S(=O)(=O)c2c(C)noc2/C=C\c2ccc(OC)cc2)CC1,0.3,27.1%,6.8%,31.5,0.0%[38.3 µM],5.0%
CCn1c(=O)c(C(=O)Nc2ccc(C(C)=O)cc2)nc2ccccc21,-8.8,·,·,·,·,·
CC(=O)[C@@H]1CC[C@@H]2[C@@H]3CC=C4C[C@H](OS(=O)(=O)O)CC[C@@]4(C)[C@H]3CC[C@]21C,-0.9,·,·,·,·,2.7%
Cc1ccc(C2=[N+]([O-])C3(CCCCC/C3=N\O)N(O)C2(C)C)o1 (stereo not given),13.6,-14.5%,28.2µM*,-11.2,25.2%[38.3 µM],-8.8%
CN1CCN(C(=O)c2ccc(-n3cccc3)cc2)CC1,1.0,14.1µM*,3.8%,?,-6.6%[38.3 µM],8.6%
O=C(Sc1nnc(-c2ccccc2)o1)N1c2ccccc2Sc2ccccc21,-26.5,14.1µM*,22.4µM*,-22.0,?,-16.4%
CCOC(=O)c1cnc2c(ccc3ccccc32)c1Nc1ccc(OC)cc1OC,3.9,·,·,·,·,·
CC(=O)O[C@H]1C2=C(C(=O)[C@H]3O[C@@H]31)[C@@H]1[C@@H]3[C@@H](C)OC=C4[C@H](O)[C@H]5O[C@@H]5C(=O)[C@]43C2O[C@H]1C,·,·,12.5%[13.5 µM],·,·,·
